{"source": "PubChem BioAssay", "note": "Active and inactive are the calls of the source."}
{"test": "plasmodial surface anion channel blockers, osmotic lysis – cell-based, P. falciparum Indochina, OD700, 18 h, primary screen (AID 1157)", "conditions": "P. falciparum Indochina infected erythrocytes, osmotic lysis OD700, 18 h; higher = more signal, called active from +8 up or from −8 down"}
{"smiles": "CC(CCC(=O)OC[C@H]1O[C@H](C#Cc2ccccc2)C=C[C@@H]1Oc1ccc(C)cc1)=NOC(C)CN1CCCCc2nc(C)c(C)cc21", "note": "(some centres not stated)", "z-score": "0.662 (inactive)"}
{"smiles": "CO[C@@H]1C=CCC(=O)N[C@@H](C)C(=O)OC[C@@H](OC)[C@H](C)C=CCC(=O)OC[C@H]1C", "z-score": "0.205 (inactive)"}
{"smiles": "CO[C@@H]1[C@H](O)CO[C@H]1C=Cc1ccccc1", "z-score": "-0.0932 (inactive)"}
{"smiles": "CO[C@H]1COC(=O)[C@H](CCSC)NC(=O)CC=C[C@@H](C)[C@H](OC)COC(=O)[C@@H](OCc2ccccc2)C=C[C@@H]1C", "z-score": "0.367 (inactive)"}
{"smiles": "COc1ccc(OC[C@H]2CN3[C@@H](CC[C@@H](C)[C@@H]3c3ccc(Br)cc3)C(=O)O2)cc1", "z-score": "0.343 (inactive)"}
{"smiles": "COc1ccc(O[C@H]2C=C[C@@H](c3ccccc3)O[C@@H]2CO)cc1", "z-score": "0.64 (inactive)"}
{"test": "S6 kinase pathway phospho-S6 level changes – cell-based, A549, cytoblot, luminescence, serum-stimulated, primary screen (AID 1158);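 also: serum-stimulated A549 lung adenocarcinoma cells; signal is phosphorylated S6 detected by cytoblot immunostaining with HRP secondary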", "conditions": "5 h, higher = more signal"}
{"smiles": "CC(=O)OC[C@H]1O[C@@H](ON=C(C)C)[C@H](OC(C)=O)[C@@H](OC(C)=O)[C@@H]1OC(C)=O", "z-score": 0.152}
{"smiles": "CC(C)=CCCC(C)=CCON=C1[C@H]2CCn3c(=O)n(-c4ccccc4)c(=O)n3[C@H]2[C@H](O)[C@@H]2O[C@H]12", "z-score": 0.897}
{"smiles": "COC(=O)CC=C[C@@H](C)[C@@H](C=NOC[C@@H](C)[C@H](OCc1ccccc1)C(C)C)OC", "z-score": 0.391}
{"smiles": "CCOC(=O)CCN1C(=O)[C@H]2[C@H]3[C@H](O)[C@H](O)CC(=NO[C@@H]4O[C@H](CO)[C@@H](O)[C@H](O)[C@H]4O)[C@@H]3CC[C@H]2C1=O", "z-score": -0.235}
{"smiles": "COC(=O)[C@H](C)NC(=O)CCC1CC(OC(=O)NCc2ccc3c(c2)OCO3)CC2(CCCC(COC(=O)NCCc3ccc(Cl)cc3)O2)O1", "note": "(some centres not stated)", "z-score": 0.688}
{"smiles": "CC(CCN1CCCc2nc(C)c(C)cc21)=NOC[C@@H](O)COCc1ccco1", "z-score": -0.815}
{"smiles": "CC(CCN1CCCCc2nc(C)c(C)cc21)=NO[C@@H](C)c1cc(-c2c(C)cc(C)cc2C)no1", "z-score": 0.13}
{"smiles": "C[C@H]1CC[C@@H](C(=O)O)N[C@@H]1c1ccc(C#Cc2ccccc2)cc1", "z-score": -0.895}
{"smiles": "COc1ccc(O[C@H]2C=C[C@@H](c3ccccc3)O[C@@H]2COC(=O)NCc2cccc3ccccc23)cc1", "z-score": -0.553}
{"smiles": "CC(C)CON=C1C[C@@H](O)[C@@H](O)[C@@H]2[C@@H]3C(=O)N(C(C)(C)C)C(=O)[C@@H]3CC[C@@H]12", "z-score": 1.13}
{"smiles": "CC(C)CON=C1[C@H]2CCn3c(=O)n(C)c(=O)n3[C@H]2[C@H](O)[C@@H]2O[C@H]12", "z-score": -0.445}
{"smiles": "CCOC(=O)CCN1C(=O)[C@H]2[C@H]3[C@H](O)[C@H](O)CC(=O)[C@@H]3CC[C@H]2C1=O", "z-score": -0.373}
{"smiles": "CC1(C)O[C@H]2OC([C@H](O)CON3C(=O)c4ccccc4C3=O)[C@H](O)[C@H]2O1", "note": "(some centres not stated)", "z-score": -0.339}
{"smiles": "COc1cccc([C@H](O)Cn2cc(-c3ccc(CON=C(C)C)cc3)nn2)c1", "z-score": -1.07}
{"smiles": "COCC#Cc1ccc([C@@H]2N[C@H](C(=O)O)CC[C@H]2C)cc1", "z-score": 2.16}
{"smiles": "O=C1C[C@H](c2ccccc2)[C@H](c2ccc(Br)cc2)O1", "z-score": 1.61}
{"smiles": "CCCNC(=O)OC[C@H]1O[C@H](CCON=C[C@@H](NS(=O)(=O)c2ccc(C)cc2)[C@H](C)C=CCC(=O)OC)C=C[C@@H]1Oc1ccc(OC)cc1", "z-score": -0.81}
{"smiles": "CCOC(=O)[C@H](Cc1ccccc1)NC(=O)CCC1CC(OC(=O)NCCc2ccc(F)cc2)CC2(CCCC(COC(=O)NCCOc3ccccc3)O2)O1", "note": "(some centres not stated)", "z-score": -0.345}
{"smiles": "C=CC[C@@H]1C=C[C@H](Oc2ccc(C)cc2)[C@@H](COC(=O)NCc2cccc3ccccc23)O1", "z-score": -0.783}
{"smiles": "O=C1C2=CC[C@H]3C(=O)N(C[C@@H]4CCCO4)C(=O)[C@H]3[C@H]2[C@H](O)[C@@H]2O[C@H]12", "z-score": 0.177}
{"smiles": "CSCC[C@@H]1NC(=O)CC=C[C@@H](C)COC(=O)[C@H](C)COC1=O", "z-score": 2.08}
{"smiles": "COC(=O)[C@H](Cc1ccccc1)NC(=O)[C@@H](C)CO", "z-score": 1.92}
{"smiles": "O=C1[C@H]2[C@H]3[C@H](O)[C@H](O)CC(=NOCc4ccccc4)[C@@H]3CC[C@H]2C(=O)N1c1cccc(Oc2ccccc2)c1", "z-score": -0.116}
{"smiles": "CC(C)C(=O)N[C@H]1CCCN1C(=O)C=Cc1ccccc1", "z-score": -0.53}
{"smiles": "CCN1C(=O)[C@H]2[C@H]3[C@H](O)[C@H](O)CC(=NOCC(C)C)[C@H]3CC[C@H]2C1=O", "z-score": -0.812}
{"smiles": "C#CCCCON=C1[C@H]2CCn3c(=O)n(Cc4cc5c(cc4Cl)OCO5)c(=O)n3[C@H]2[C@H](O)[C@@H]2O[C@H]12", "z-score": -0.345}
{"smiles": "COC(=O)[C@H](C)NC(=O)CCC1CC(OC(=O)NCc2cccc3ccccc23)CC2(CCCC(COC(=O)NCCOc3ccccc3)O2)O1", "note": "(some centres not stated)", "z-score": 0.152}
{"smiles": "CO[C@H]1COC(=O)CC=C[C@@H](C)COC(=O)[C@H]2CCCN2C(=O)CC=C[C@H]1C", "z-score": 0.43}
{"smiles": "O=C1C[C@@H](O)[C@@H](O)[C@@H]2[C@@H]3C(=O)N(C4CCCCC4)C(=O)[C@@H]3CC[C@@H]12", "z-score": -0.604}
{"smiles": "CN1CCc2nc(-c3ccccc3)c(-c3ccccc3)cc2C1", "z-score": -0.76}
{"smiles": "CC(CCC(=O)OC[C@H]1O[C@H](C#Cc2ccccc2)C=C[C@@H]1Oc1ccc(C)cc1)=NOC(C)CN1CCCCc2nc(C)c(C)cc21", "note": "(some centres not stated)", "z-score": -0.487}
{"smiles": "CO[C@@H]1C=CCC(=O)N[C@@H](C)C(=O)OC[C@@H](OC)[C@H](C)C=CCC(=O)OC[C@H]1C", "z-score": 0.15}
{"smiles": "CO[C@@H]1[C@H](O)CO[C@H]1C=Cc1ccccc1", "z-score": 0.722}
{"smiles": "CO[C@H]1COC(=O)[C@H](CCSC)NC(=O)CC=C[C@@H](C)[C@H](OC)COC(=O)[C@@H](OCc2ccccc2)C=C[C@@H]1C", "z-score": -0.378}
{"smiles": "COc1ccc(OC[C@H]2CN3[C@@H](CC[C@@H](C)[C@@H]3c3ccc(Br)cc3)C(=O)O2)cc1", "z-score": 0.936}
{"smiles": "COc1ccc(O[C@H]2C=C[C@@H](c3ccccc3)O[C@@H]2CO)cc1", "z-score": -0.781}
